hgDAF12 agonist = H. glycines DAF-12 receptor agonists, primary screen, cell-based, luminescence, HEK293, GAL4 fusion, UAS-luciferase; actives 1.8% (n = 370,000); AID 687014, 2013; Nuclear hormone receptor DAF-12 (Heterodera glycines), GAL4 fusion; HEK293 GAL4-hgDAF12 UAS-luciferase reporter, agonist luminescence; normalized to butyrate control; activation, % at 6.8 µM;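 active means activation above a cutoff set at the mean of all screened compounds plus 3 SD, cut at about 10% in these data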
SMARCA2 act = SMARCA2 (BRM) function activators, primary screen, cell-based, luminescence, high throughput; MG213 cells, MMTV-luciferase reporter, dexamethasone, overnight; activation, % at 9.1 µM; actives 1% (n = 370,000); AID 652017, 2013; in the data active means activation above about 7.8%
DAX1 StAR inh = DAX1 (NR0B1) inhibitors on StAR promoter, primary screen, cell-based, luminescence, SF-1 (NR5A1), full-length DAX-1 | HEK293T StAR-luciferase reporter, SF-1/DAX-1 repression relief | inhibition, % at 6.8 µM | actives 1.1% (n = 370,000);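 active means inhibition above the mean over all tested compounds plus 3 SD, cut at about 3.6% in these data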;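 further: higher inhibition means more luminescence from relief of DAX-1 repression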
ssDAF-12 act = S. stercoralis DAF-12 nuclear receptor activators, primary screen, cell-based, luminescence, HEK293, GRIP1 co-expression, lit1-tk-luc. activation, % at 6.8 µM. Nuclear hormone receptor DAF-12 (Strongyloides stercoralis). HEK293 ssDAF-12/GRIP1 lit1-tk-luc reporter; % of 3 µM dafachronic acid response. AID 652126, 2013. actives 1% (n = 370,000);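 active means activation above the mean over all tested compounds plus 3 SD, cut at about 0.9% in these data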
hcDAF12 agonist = H. contortus DAF-12 nuclear receptor activators, primary screen, cell-based, luminescence, HEK293, lit1-tk-luc reporter; HEK293 hcDAF-12 lit1-tk-luc reporter; 0% DMSO, 100% Δ7-dafachronic acid; activation, % at 6.8 µM; actives 1.4% (n = 370,000);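 active means activation above the mean of all tested compounds plus 3 SD, cut at about 5.5% in these data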
LXR ag = LXR agonists, Gal4 luciferase reporter, confirmation, counter-screen for hcDAF-12 agonist project, cell-based, luminescence, HEK293, H. contortus campaign; shares compounds with hcDAF12 agonist; HEK293 Gal4-LXR tk-luc reporter, 24 h; normalized: DMSO 0%, positive control 100%; activation, % at 6.8 µM; 3,400 tested, under 10 active; AID 743027, 2013;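 active means mean percent activation of the reporter above a cutoff set as the average over tested compounds plus their standard deviation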
Target sequence (P55055 whole entry, looked up, the tested form may be a part): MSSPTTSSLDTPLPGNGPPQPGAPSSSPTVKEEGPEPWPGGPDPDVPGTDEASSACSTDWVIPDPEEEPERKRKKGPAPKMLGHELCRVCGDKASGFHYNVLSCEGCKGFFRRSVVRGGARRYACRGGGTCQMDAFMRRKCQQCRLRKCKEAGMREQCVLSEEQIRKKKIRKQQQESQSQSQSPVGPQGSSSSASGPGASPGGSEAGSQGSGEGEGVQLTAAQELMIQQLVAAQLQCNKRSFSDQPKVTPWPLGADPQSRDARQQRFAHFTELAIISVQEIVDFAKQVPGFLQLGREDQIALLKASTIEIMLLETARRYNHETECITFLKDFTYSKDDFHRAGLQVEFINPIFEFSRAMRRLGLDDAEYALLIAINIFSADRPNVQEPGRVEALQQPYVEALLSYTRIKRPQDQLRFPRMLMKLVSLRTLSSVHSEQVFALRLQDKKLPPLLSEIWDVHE
hcDAF12 conf = H. contortus DAF-12 receptor agonists, confirmation, cell-based, luminescence, HEK293, lit1-tk-luc, triplicate; actives 61% (n = 3,400); activation, % at 6.8 µM; shares compounds with hcDAF12 agonist; HEK293 hcDAF-12 lit1-tk-luc reporter; % of Δ7-dafachronic acid response;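 active means mean activation across triplicate tests above the threshold derived from the earlier primary screen, cut at about 5.5% in these data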
Hits are given with their value; i = inactive; nt = not tested or not shown. Only some compounds are listed: those with a hit (about 4.2% of all), similar ones and a draw of the others.

SMILES	hgDAF12 agonist	SMARCA2 act	DAX1 StAR inh	ssDAF-12 act	hcDAF12 agonist	LXR ag	hcDAF12 conf
CCN(CC)c1ccc(/C=N/Nc2nn[nH]n2)cc1	i	i	i	i	i	nt	nt
Cn1ccnc1SCC(=O)c1c[nH]c2ccccc12	i	i	i	3.8	9.3	i	7.4
Cc1cccn2c(=O)c(/C=C(\C#N)S(=O)(=O)c3ccccc3)c(N3CCN(c4ccccc4)CC3)nc12	i	i	i	i	6.7	i	i
CC1CCCCN1C(=O)CSCC(=O)Nc1nc(-c2cccs2)cs1 (stereo unspecified)	i	i	i	i	6.6	i	i
Cc1ccc(N2C(=O)c3cccc4c([N+](=O)[O-])ccc(c34)C2=O)c2cccnc12	i	i	i	i	i	nt	nt
Cc1ccc2nc(N3C(=O)C(O)=C(C(=O)c4ccc(C)o4)C3c3ccco3)sc2c1 (stereo unspecified)	11	i	4.1	i	8.1	i	i
COc1ccc(C2CC(=O)C(c3ccccc3C)=CN2Cc2ccccc2)cc1 (stereo unspecified)	i	i	i	i	i	nt	nt
Cc1ccc(-n2c(SCC(=O)Nc3ccc(OCc4ccccc4)cc3)nnc2-c2ccccc2)cc1	i	i	i	i	i	nt	nt
Cc1ccc(-c2cc3nc(C)cc(NCc4ccco4)n3n2)cc1	i	i	i	2.4	8.5	i	6.2
Cc1ccc(NC(=O)c2ccc(F)cc2F)cc1	i	i	i	i	8.9	i	i
COc1ccc(-c2ccc(N3C(c4ccsc4)=Cc4ccc(F)cc4C3c3c[nH]c4ccccc34)cc2)cc1 (stereo unspecified)	i	i	i	1.5	8.5	i	6.9
O=C(Nc1cccc2cccnc12)c1ccc(Cl)cc1	i	i	i	1.2	6.7	i	7.6
O=C(Nc1ccccc1)Nc1nc2ncccn2c1-c1ccc(F)c(F)c1	i	i	i	i	i	nt	nt
O=C(CN1CCN(Cc2ccccc2)CC1)N/N=C\c1c2ccccc2cc2ccccc12	i	i	i	i	i	nt	nt
CN1/C(=C/C(=O)C2CCC2)Sc2ccccc21	12	i	i	i	8.1	i	i
c1ccc(-c2c[nH]c3ccc(OCc4ccc5ccccc5n4)c(-c4ccccc4)c23)cc1	i	i	i	i	7.4	i	i
Cc1ccc(-n2nnnc2SCC(=O)NCC2(N3CCOCC3)CCCCC2)c(C)c1	i	i	i	i	i	nt	nt
Cn1c2ccc(F)cc2c2nc3ccccc3nc21	i	i	i	i	7.1	i	8.3
Cc1ccc(-n2c(SC/C=C/c3ccccc3)nnc2-c2cccs2)cc1	i	i	i	i	i	nt	nt
Cc1cccc(C2c3[nH]c4ccccc4c3CCN2C(=O)CN2CCOC2=O)n1 (stereo unspecified)	i	i	i	i	7.0	i	6.1
Cc1cccc(NC(=O)c2cccc3c2-c2ccccc2C3=O)c1C	i	i	i	i	i	nt	nt
COC(=O)C/C=C/[C@H](C)[C@@H](NC(=O)C(F)(F)F)c1ccccc1Br	i	i	i	i	i	nt	nt
O=C1c2ccccc2C(=O)C1c1nccc2ccccc12	18	i	i	4.0	27	i	24
CN(C)CCCNc1c2ccccc2nc2ccccc12	i	i	i	i	i	nt	nt
CC1(C(=O)Nc2nccs2)CCN1C(=O)CC(c1ccccc1)c1ccccc1 (stereo unspecified)	i	i	i	i	i	nt	nt
SMILES	hgDAF12 agonist	SMARCA2 act	DAX1 StAR inh	ssDAF-12 act	hcDAF12 agonist	LXR ag	hcDAF12 conf
O=C(Nc1cccc([N+](=O)[O-])c1)Nc1cccc([N+](=O)[O-])c1	i	i	i	i	i	nt	nt
O=C(c1cccc(Br)c1)c1nc2ccccc2[nH]c1=O	i	i	i	i	i	nt	nt
Cc1ccc(NC(=O)c2cc3ccccc3cc2O)cc1	i	i	i	i	10	i	9.2
c1ccc(OC2CCN(c3ncnc4sccc34)CC2)cc1	i	nt	nt	i	i	nt	nt
c1ccc2nc(-c3nc4ccccc4[nH]3)ccc2c1	12.9	i	i	1.1	20.7	i	21.2
CC1Cc2ccccc2N1C1=CC(=O)CCC1 (stereo unspecified)	i	i	i	i	i	nt	nt
COC(=O)[C@@H](N[C@H](/C=C/c1ccccc1)[C@@H](O)Cc1ccccc1)C(C)C	i	i	i	i	i	nt	nt
CC(=O)c1ccc(OCc2cc(=O)n3ccsc3n2)cc1	i	i	i	i	9.8	i	i
O=[N+]([O-])c1ccc(Cc2nnc(-c3ccc(F)cc3)o2)cc1	i	i	i	i	i	nt	nt
C/C(=N\NC(=O)c1n[nH]c2c1CCC2)c1ccco1	i	i	i	i	11	i	i
COC(=O)[C@]12C[C@H](CC(=O)NCCC(C)C)C(=O)N(Cc3ccccc3)C1=C[C@H](COCc1ccccc1)O[C@@H]2C	i	i	i	i	i	nt	nt
O=C(CSc1ccc(-c2cccs2)nn1)N1CCCCC1	i	i	i	i	i	nt	nt
COC(=O)C1=C(C)N(C)C(=NCC2CC2)NC1CCc1ccccc1 (stereo unspecified)	i	i	i	i	i	nt	nt
COC(=O)[C@@]12CCCCC3=C1N(CCC3)C(=O)[C@H]2CC(=O)N1CCC(c2ccccc2)CC1	i	i	i	i	i	nt	nt
CCOC(=O)N(C)C[C@H]1OCc2cn(nn2)CCCC(=O)N([C@@H](C)CO)C[C@@H]1C	i	i	i	i	i	nt	nt
COc1cc(/C=C2\CC/C(=C\c3cc(OC)c(OC)c(OC)c3)C2=O)cc(OC)c1OC	i	i	i	i	i	nt	nt
C#CCSc1nnnn1-c1ccc(Br)c(C)c1	i	i	i	i	10	i	i
Cc1cccc(OC(C)CCN2CCC(C(O)(c3ccccc3)c3ccccc3)CC2)c1 (stereo unspecified)	i	i	i	i	i	nt	nt
O=C(COC(=O)c1cccc(S(=O)(=O)N2CCc3ccccc32)c1)Nc1ncc(Cl)cc1Cl	i	i	i	i	6.8	i	i
COCCCNC(=O)C(=O)C1C(=O)Nc2ccccc21 (stereo unspecified)	i	i	i	i	10.8	i	i

Screening data: PubChem, The Scripps Research Institute Molecular Screening Center
